Active and inactive are the calls of the source. How the calls were made is not given here.
Assay: inhibition of 3D7 malaria parasite growth – strain 3D7 (AID 2306);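 further: 0% = DMSO wells and 100% = chloroquine plus artemisinin control wells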
Conditions: P. falciparum 3D7 erythrocytic growth, LDH absorbance, 72 h; at 2 µM; hits give high values

Growth inhibition, active:
Cc1ccc2cc(NCCCCCCCCON3C(N)=NC(N)=NC34CCCCC4)ccc2n1 92%, O=C(C1CCN(c2nnnn2-c2ccccc2)CC1)N1CCc2ccccc2C1 97%, COc1cc2nc(N3CCN(C(=O)c4ccco4)CC3)nc(NCc3ccccc3)c2cc1OC 101%, C[C@@H]1CN(c2cnn(C/C=C/c3ccc(NC(=O)c4ccc(Cl)cc4)cc3)c(=O)c2Cl)C[C@H](C)N1 88%, O=C(N[C@@H](Cc1ccccc1)C(=O)NC1CCCCC1)c1ccc(O)c(-c2cccc(C(F)(F)F)c2)c1 96%, CC(=O)Nc1ccc(NC(=O)c2cc(-c3cc(Cl)ccc3O)n[nH]2)cc1 100%, CN1CCCN(c2ccnc3cc4c(cc23)N(C(=O)c2ccc(C(F)(F)F)cc2)CC4)CC1 101%, N#Cc1ccc(-c2ccc(C(=O)NCCCCN3CCC(c4ccc5c(c4OCC(N)=O)CCCC5)CC3)cc2)cc1 87%, NC(=O)c1cc2nc(Nc3ccc(F)cc3)nc(NC3CCC3)c2[nH]1 102%, CC(C)COc1ccc(Cl)cc1Nc1nc(-c2nc3ccccc3[nH]2)cs1 96%, Cc1cc(OCC2CCCO2)c2cc(NC(=O)C(=O)Nc3ccc4nc(C)cc(OCC5CCCO5)c4c3)ccc2n1 (stereo not given) 96%, CC(C)Sc1nc2c(c(=O)n1Cc1ccco1)C1(CCCC1)Cc1ccccc1-2 98%, Nc1c(Cl)cc(C(O)CNCCCCCCCCCc2ccccn2)cc1Cl (stereo not given) 98%, COc1cc(NC(=O)/C=C/c2cccc3ccoc23)ccc1OCCN(C(C)C)C(C)C 90%, Cc1ccc(N(CCC(=N)N)Cc2ccccc2)cc1 96%, c1ccc2[nH]c(CN(Cc3nc4ccccc4[nH]3)Cc3nc4ccccc4[nH]3)nc2c1 81%, COc1cc2ccccc2cc1OCCCN1CCN(CC(c2ccc(F)cc2)N2CCN(C(C)C)CC2)CC1 (stereo not given) 100%, COc1ccc(CCNCCCCCNCCCc2ccc(Cl)cc2)cc1OC 101%, Clc1cc(Cl)cc(Nc2ccnc(Nc3cc(Cl)cc(Cl)c3)n2)c1 99%, CC(C)(C)C(=O)Oc1ccc(CC2NCCc3cc(OC(=O)C(C)(C)C)c(OC(=O)C(C)(C)C)cc32)cc1OC(=O)C(C)(C)C (stereo not given) 97%, CSc1ccc(NC(=O)Nc2cc(C)nc3ccccc23)cc1 100%, Cc1cc(C2CCN(CCCCNC(=O)c3ccc(-c4ccc(C(F)(F)F)cc4)cc3)CC2)c(C)cc1OCC(N)=O 91%, COc1ccc(NC(=O)CCNc2cc(C)nc(NCc3ccccc3C)n2)cc1 94%, O=C(NCC1CCC(C(=O)O)CC1)c1ccc(/C=C/C(=O)N2CCc3ccccc3C2c2ccc3c(c2)OCO3)cc1 (stereo not given) 91%, O=C(C=Cc1cn(-c2ccccc2)nc1-c1ccccc1)N1CCN(c2ccncc2)CC1 90%, O=c1ccc2ncc(Cl)c3c2n1CC3CN1CCC(NCc2cc3c(cn2)OCCO3)CC1 (stereo not given) 96%, CC(C)NCc1ccc(-c2ccc(CN3CCCC(c4ccccc4)C3)cc2)c(C(=O)NC2Cc3ccccc3C2)c1 (stereo not given) 96%, O=C(Nc1ccc(-c2nc3ccccc3[nH]2)cc1)C1CCCN(C2CCC2)C1 (stereo not given) 90%, CCOC(=O)C(Oc1ccc2ccccc2c1)C(=O)OCC 98%, CC(C)CNC(=S)N1CCCN(c2nc3ccc(Cl)cc3s2)CC1 95%, O=C(CCc1ccccc1)NC(c1ccc(Cl)cc1)c1ccc2cccnc2c1O (stereo not given) 95%, O=C(Nc1cccc(-c2cccc(-c3nc4ccc(C(F)(F)F)cc4[nH]3)c2)c1)c1ccoc1 99%, COc1cc2nccc(Nc3cc(C)cc(O)c3)c2cc1OC 97%, O=C(NC1CCN(CCC[C@]2(c3ccc(Cl)c(Cl)c3)CCCN(C(=O)c3ccccc3)C2)CC1)c1ccc(Cl)cc1 95%, COc1cc(C)cc(CN2CCC(Cc3ccccc3)CC2)c1O 97%, Cc1ccc(-n2c(Cc3cccc4ccccc34)nnc2SCCC#N)c(C)c1 95%, O=C(NC1CCN(c2ccnc3cc(Cl)ccc23)C1)c1ccc(C(F)(F)F)cc1 (stereo not given) 101%, O=C(Nc1cccc(-c2cccc(-c3ccc(F)cc3)n2)c1)c1ccc([N+](=O)[O-])o1 99%, Nc1ncc(-c2ccc(NC(=O)Nc3cc(C(F)(F)F)ccc3F)cc2)c(N)n1 99%, Nc1ncnc2nc(-c3ccc(F)cc3)cc(-c3ccc(NC(=O)c4ccccc4)cc3)c12 100%

Reference: PubChem BioAssay
